This is a sample that favours compounds with a hit; in the whole collection about 2.4% have one here.
ULK1 inh: ULK1 kinase inhibitors, primary screen, biochemical, AlphaScreen; Serine/threonine-protein kinase ULK1 (Homo sapiens), O75385; AlphaScreen Atg13 phosphorylation by ULK1, luminescence; inhibition, % at 5.96 µM; 30,000 tested, 1.9% active; in the data active = inhibition above about 43%;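 also: 0% = median of compound wells and 100% = no enzyme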
Target sequence (O75385 whole entry, looked up): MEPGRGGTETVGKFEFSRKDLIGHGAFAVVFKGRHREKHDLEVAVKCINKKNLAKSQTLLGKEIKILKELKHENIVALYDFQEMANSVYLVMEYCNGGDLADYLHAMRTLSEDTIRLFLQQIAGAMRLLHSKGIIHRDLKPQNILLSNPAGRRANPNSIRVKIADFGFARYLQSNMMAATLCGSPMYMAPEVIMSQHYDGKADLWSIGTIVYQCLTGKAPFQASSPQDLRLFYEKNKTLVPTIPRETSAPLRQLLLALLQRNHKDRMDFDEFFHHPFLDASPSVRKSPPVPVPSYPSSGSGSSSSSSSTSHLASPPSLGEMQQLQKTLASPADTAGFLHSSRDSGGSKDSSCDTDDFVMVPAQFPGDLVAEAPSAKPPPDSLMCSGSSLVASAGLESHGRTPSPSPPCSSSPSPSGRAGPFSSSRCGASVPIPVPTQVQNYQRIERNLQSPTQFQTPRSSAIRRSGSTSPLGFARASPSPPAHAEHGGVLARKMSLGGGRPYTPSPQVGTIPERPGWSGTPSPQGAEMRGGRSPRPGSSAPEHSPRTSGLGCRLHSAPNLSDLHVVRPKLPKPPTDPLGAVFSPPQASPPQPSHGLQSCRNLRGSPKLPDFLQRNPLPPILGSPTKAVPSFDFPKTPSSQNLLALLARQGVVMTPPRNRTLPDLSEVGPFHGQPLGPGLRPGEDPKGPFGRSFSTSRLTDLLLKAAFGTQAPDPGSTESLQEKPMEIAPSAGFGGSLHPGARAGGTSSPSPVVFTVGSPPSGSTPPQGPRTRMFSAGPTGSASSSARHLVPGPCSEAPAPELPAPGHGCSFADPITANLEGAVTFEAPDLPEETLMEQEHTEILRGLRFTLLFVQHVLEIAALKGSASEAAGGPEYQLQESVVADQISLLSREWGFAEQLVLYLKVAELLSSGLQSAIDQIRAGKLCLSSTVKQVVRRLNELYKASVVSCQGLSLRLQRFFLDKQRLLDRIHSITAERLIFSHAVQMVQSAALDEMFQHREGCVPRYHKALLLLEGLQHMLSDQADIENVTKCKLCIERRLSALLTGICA
ASK1 inh: ASK1 kinase inhibitors, primary screen, biochemical, AlphaScreen; Mitogen-activated protein kinase kinase kinase 5 (Homo sapiens), Q99683; AlphaScreen MKK6 phosphorylation by ASK1, luminescence; inhibition, % at 7.44 µM; 22,000 tested, 0.99% active; AID 1159602, 2016; in the data active = inhibition above about 35%;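 also: 0% = median of compound wells and 100% = no enzyme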
Numbers without * were called inactive; . = no result shown.

SMILES	ULK1 inh	ASK1 inh
O=C(NCCN1CCOCC1)c1cccc(-n2ncc3cc(Nc4ccccc4)c(N4CCOCC4)cc32)c1	65*	-29
Cn1c(=O)[nH]c(N2CCCC2)c(Cc2ccc(F)cc2F)c1=O	5	.
N[C@H](Cc1ccc2ccccc2c1)c1nc2ccc(-c3ccncc3)cc2[nH]1	-18	9
CC(C)n1cnc2c(Nc3ccc(Oc4ccccc4)cc3)nc(Nc3ncccn3)nc21	22	0
Cc1cnc(Nc2cccc(N(C)C)c2)nc1NC1CC1	46*	8
Cc1cnc(Nc2ccc(N3CCNCC3)cc2)cc1Nc1ccccc1C(N)=O	94*	3
O=C1CCCN1CCCNc1nc(Nc2ccc(-n3ccnc3)cc2)nc2nc[nH]c12	58*	-38
COc1cc(N2CCOCC2)ccc1Nc1cc(Nc2ccc(F)cc2OC)c(C(F)(F)F)cn1	26	18
CCCNC(=O)c1ccc2nc(Nc3cccnc3)sc2c1	-4	-2
CCNc1nc(Nc2ccccc2)c2ncn(C(C)C)c2n1	57*	15
CC(=O)Oc1c(C)c(C)c2c(c1C)CCC(C)(CCCC(C)CCCC(C)CCCC(C)C)O2 (configuration not stated)	2	.
O=C(Nc1nc2c(s1)CN(Cc1ccccc1)CC2)C1CCCCC1	0	.
CCCNc1nc(Nc2cccc(N(C)C)c2)nc2cc(OC)c(OC)cc12	4	25
CC(=O)c1ccc(Nc2nccc(-c3ccc(NS(C)(=O)=O)cc3)n2)cc1	55*	-22
CNC(=O)c1ccccc1Nc1cc(Nc2ccc(C(=O)N(C)C)cc2OC)ncc1C(F)(F)F	88*	1
COc1ccc(-c2cncc3ccc(C(=O)NCc4ccccc4)nc23)cc1	26	.
COc1cc(Nc2nc(Nc3ccccc3)ncc2C)cc(OC)c1OC	62*	15
Fc1cc(-c2nc(Nc3cccc(CN4CCCC4)c3)ncc2F)cc(N2CCOCC2)c1	70*	11
CCCNc1ncnc2c1nc(-c1ccc(C(=O)N3CCN(C)CC3)cc1)n2C(C)C	-2	-7
c1cc(Cn2cncn2)cc(Nc2nccc(-c3cncc(N4CCOCC4)c3)n2)c1	55*	1
CC(C)n1cnc2c(NCc3nc4ccccc4[nH]3)nc(Nc3ccc4ncccc4c3)nc21	45*	2
Cc1nc(C)n(-c2ccc(Nc3cc4cc(-c5cn[nH]c5)ccc4cn3)cc2)n1	81*	-35
COc1cc(-c2cn[nH]c2)ccc1NC(=O)[C@H]1CNC[C@@H]1c1ccccc1	-5	-2
CC(=O)Nc1ccc(Nc2nc(-c3ccc(C(=O)N4CCN(C)CC4)cc3)nc3c2ncn3CCN2CCCC2=O)cc1	0	-4
COc1ccc(-c2ccc(Nc3nccc(-c4cc(C#N)cc(N5CCOCC5)c4)n3)cc2)cn1	-4	-2
SMILES	ULK1 inh	ASK1 inh
COc1ccc(N2CCOCC2)cc1Nc1cc(Nc2ccccn2)c(C(F)(F)F)cn1	17	20
COc1ccc(-c2nc3c(Nc4ccccc4)ncnc3n2C(C)C)cn1	0	5
O=C(NCc1cccnc1)c1ccnc(Nc2cnccn2)c1	-4	-7
CC(C)n1cnc2c(Nc3ccc4c(c3)OCO4)nc(Nc3cnccn3)nc21	49*	1
CNC(=O)c1ccccc1Nc1cc(Nc2ccc(N3CCOCC3)cc2)ncc1C(F)(F)F	90*	1
Cc1nc(C)n(-c2ccc(Nc3ncc4ccc(-c5cn[nH]c5)cc4n3)cc2)n1	36	-41
Cc1ncn(-c2ccc(Nc3nccc(-c4ccc(N5CCCC(CO)C5)c(C#N)c4)n3)cc2)n1 (configuration not stated)	65*	0
CN(C)c1cccc(Nc2nc(NC3CC3)c3[nH]cnc3n2)c1	43*	34
CC(=O)Nc1ccc(NC(=O)c2cccc(Nc3ccc(N4CCOCC4)cc3)n2)cc1	42	-10
COc1cc2nc(NCCN3CCOCC3)nc(NC3CC3)c2cc1OC	-4	-8
c1cc(Cn2ccnc2)cc(Nc2nccc(-c3cncc(N4CCOCC4)c3)n2)c1	80*	6
CN(C)CCCOc1cc(-c2cn[nH]c2)c(F)cc1NC(=O)C(N)c1ccc(Cl)cc1 (configuration not stated)	20	10
CCCNc1cc(C)nc(-c2ccc(C(=O)NC3CC3)cc2)n1	0	4
Brc1cncc(-c2cc(N3CCOCC3)nc(-c3ccccc3)n2)c1	11	.
O=C(NCc1nc2ccccc2[nH]1)c1cnc(N2CCOCC2)s1	5	8
COc1ccc(-c2nc(NC3CC3)c3ncn(-c4ccsc4)c3n2)cn1	-5	6
COc1ccc(-c2nc3c(Nc4ccc(Oc5ccccc5)cc4)ncnc3n2C(C)C)cc1	-1	0
CC(C)CN1Cc2ccccc2C[C@@H]1C(=O)Nc1cc(F)c(-c2cn[nH]c2)cc1OCCN(C)C	-44	14
CCCCCCCCCCCCOS(=O)(=O)O	19	.
CN(C)c1cccc(Nc2nc(NCCOc3ccccc3)c3[nH]cnc3n2)c1	34	18
CCNc1nc(Nc2cc(OC)c(OC)c(OC)c2)c2ncn(-c3ccccc3)c2n1	14	12
COc1cc(N2CCOCC2)ccc1Nc1cc(Nc2ccccc2S(=O)(=O)NC(C)C)c(C(F)(F)F)cn1	29	10
O=C(Nc1ccc2[nH]ncc2c1)[C@H]1CC[C@H](NC(=O)[C@H](O)c2cccc(Cl)c2)C1	9	5
O=C(NCc1cccnc1)c1ccnc(N2CCC(N3CCOCC3)CC2)c1	-1	-2
O=C(c1cc2nc(-c3ccco3)cc(C(F)(F)F)n2n1)N1CCCCC1	-6	.
SMILES	ULK1 inh	ASK1 inh
O=C1CCCN1CCn1cnc2c(NCc3cccc(C(F)(F)F)c3)nc(N3CCc4ccccc4C3)nc21	-44	-2
c1ccc(OCCNc2nc(NCCN3CCOCC3)nc3c2ncn3C2CCCCC2)cc1	-10	-8
c1cn(-c2ccc(Nc3nc(Nc4ccc(N5CCOCC5)cc4)c4ncn(-c5ccsc5)c4n3)cc2)cn1	46*	21
Cc1ncn(-c2ccc(Nc3ncc4cccc(-c5cccnc5)c4n3)cc2)n1	10	9
CC(C)NC(=O)c1cccc(NC(=O)Nc2ccc(-c3ncnc4[nH]cc(Cl)c34)cc2)c1	70*	20
Cc1[nH]cnc1CN1CCc2c(c3ccccc3n2C)C1=O	78*	.
COc1cc(OC)nc(Oc2ccccc2/C=N/NC(N)=S)n1	2	.
c1cc(Nc2nc(NC3CC3)c3[nH]cnc3n2)ccn1	52*	-24
NC(C(=O)N1CCC(Nc2ccc3[nH]ncc3c2)C1)c1cccc(Cl)c1 (configuration not stated)	20	-3
O=C1CCCN1CCn1cnc2c(NCc3cccc(C(F)(F)F)c3)nc(Nc3ccc(-n4ccnc4)cc3)nc21	-9	-8
COc1cc(Nc2cc(-c3ccc(C(N)=O)cc3)ncn2)cc(OC)c1OC	-14	-3
CNS(=O)(=O)c1ccccc1Nc1cc(Nc2ccccc2S(=O)(=O)NC)c(C(F)(F)F)cn1	-21	14
COc1ccc(-c2nc(C)cc(NCCCN3CCCC3=O)n2)cc1	4	-15
c1ccc(Nc2nc(Nc3ccc(N4CCOCC4)cc3)c3[nH]cnc3n2)nc1	7	8
O=C(NCCN1CCOCC1)c1cncc(-c2csc3ccccc23)c1	-8	0
O=C(NCCN1CCOCC1)c1csc(-c2cccs2)n1	4	-3
